Screens deposited in PubChem by National Center for Advancing Translational Sciences (NCATS).
Sampled rows, rich in hits. Any-hit rate of the full collection: about 5.6%.
Gal4-VP16 FLuc – Gal4-VP16 reporter inhibition counter-screen | AID 2546 | Drosophila S2 Gal4-VP16 UAS-luciferase, luminescence, 20 h | 310,000 compounds, 3.5% hits | Potency, µM (titrated, usually from 53.6 µM), inactives show top-dose activity, negative = inhibition, most hits filed as inhibitors;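 further: Gal4-VP16 expression switched on by copper sulfate through the metallothionein promoter; potency means the concentration at half of the fitted maximal effect; nearly all actives have a fitted effect of over 50% in size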
RORg inh – ROR gamma (mouse) transcription inhibition; 310,000 compounds, 5.4% hits; P51450; AID 2551; Potency, µM (titrated, usually from 53.6 µM), without a hit: at the highest dose activity change, negative = inhibition, hits mostly inhibitors; Drosophila S2 Gal4-RORgamma UAS-luciferase reporter, 20 h; further: potency means the concentration at half of the fitted maximal effect; nearly all actives have a fitted effect of over 60% in size
Target sequence (P51450 whole entry, looked up, the tested form may be a part): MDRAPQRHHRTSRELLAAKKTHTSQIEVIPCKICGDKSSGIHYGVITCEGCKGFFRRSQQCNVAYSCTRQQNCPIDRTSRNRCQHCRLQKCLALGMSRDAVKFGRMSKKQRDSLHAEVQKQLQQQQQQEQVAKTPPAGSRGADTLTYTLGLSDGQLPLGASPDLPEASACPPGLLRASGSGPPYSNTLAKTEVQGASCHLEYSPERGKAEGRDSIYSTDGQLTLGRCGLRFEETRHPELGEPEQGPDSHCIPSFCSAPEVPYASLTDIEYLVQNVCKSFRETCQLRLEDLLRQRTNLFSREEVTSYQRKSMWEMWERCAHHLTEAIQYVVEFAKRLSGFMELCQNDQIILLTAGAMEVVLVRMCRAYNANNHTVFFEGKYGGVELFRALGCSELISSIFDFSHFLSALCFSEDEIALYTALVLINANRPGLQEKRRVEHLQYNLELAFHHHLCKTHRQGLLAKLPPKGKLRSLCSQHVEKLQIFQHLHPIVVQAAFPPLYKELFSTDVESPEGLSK
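A Gal4/UAS one-hybrid system in insect cells: metallothionein-promoter Gal4–ROR gamma fusion plus Photinus luciferase reporter. Copper sulfate 700 uM final, 20 hr ambient incubation, luminescent detection after 10 min with reagent.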
CtBP-E1A inh – CtBP/E1A binding inhibition; 340,000 compounds, 0.49% hits; AlphaScreen GST-E1A/His-CtBP binding, 1536-well; stronger effect = lower value; activity change, % (no concentration beside the values); in the data active means activity change below about -65%; inconclusive means mostly about -30% to -63%
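GST-E1A and His-tagged CtBP (125 nM each as 5X stock) were preincubated with pin-transferred compound for 2 h at 37 °C in the dark, then glutathione donor and nickel acceptor beads were added for 1 h before AlphaScreen reading.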
PKM2 act – PKM2 (human) enzyme activation; P14618; purified PKM2, Kinase-Glo ATP luminescence, activation; response scale: 0% is enzyme alone, no compound; Potency, µM (highest dose often 57.5 µM), for inactives: at the highest dose activation, most hits filed as activators; 260,000 compounds, 0.34% hits; further: potency means the concentration at half of the fitted maximal effect; nearly all actives have a fitted effect of over 55% in size
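Purified hPK-M2 (>95%) run at intermediate activity with 0.1 mM ADP and 0.5 mM PEP in 50 mM imidazole pH 7.2, KCl, MgCl2; 1 h room temperature. ATP formed read by Kinase-Glo luminescence; normalized to uninhibited and no-enzyme controls.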
Six1-Eya2 blk – inhibitors of human Six1/Eya2 interaction. AID 651725. 360,000 compounds, 0.56% hits. activity change, % (test concentration not listed). AlphaScreen GST-Six1/His-Eya2 binding, biochemical; stronger effect = lower value; in the data active means activity change below about -65%; inconclusive means mostly about -30% to -63%
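AlphaScreen with GST-Six1 and His-Eya2 (5X mix: 250 nM and 500 nM), glutathione donor and nickel acceptor beads; buffer 50 mM Tris pH 8.0, 300 mM NaCl, 1 mM TCEP; 1 h at 37 C in the dark.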
* hit, by the source's call; ? = inconclusive; . = no result given. Unless noted, the call rests on the fitted dose curve; in most records, active means well fitted curve in the direction sought with a large enough effect; inconclusive means small, poorly fitted or top-dose-only effect, or another doubt; inactive means no such curve, though single readings can be large; an effect the other way counts as inactive or inconclusive. On the % scale 0 is the no-effect control and ±100 the full control effect.

SMILES	Gal4-VP16 FLuc	RORg inh	CtBP-E1A inh	PKM2 act	Six1-Eya2 blk
COCCNC(=S)N/N=C/c1ccc(N2CCOCC2)cc1	20µM*	?	3.2	-1.8%	-1.3
CCOC(=S)SCC(=O)Nc1nccs1	?	-13.7%	-3.4	17.8µM*	-3.0
COc1ccc(S(=O)(=O)Nc2ccc3c(c2)OCO3)cc1	1.4%	32.7%	4.5	25.1µM*	2.1
CCC1=NN(C(=O)COc2ccccc2C)C(O)(c2ccncc2)C1 (stereo not drawn)	?	3.98µM*	5.6	-17.6%	9.4
Cc1ccc(-c2cc3cccc[n+]3cc2-c2ccc(C)cc2)cc1	12.6µM*	?	5.9	-16.7%	14.1
Cc1ccsc1/C=C/C(=O)O	2.7%	-0.8%	4.6	0.2%	2.5
CCOC(=O)NC(=S)c1ccc[nH]1	?	12.6µM*	-10.1	4.9%	8.7
O=[N+]([O-])c1ccccc1/C=C\C=N\N1CCN(c2ccccc2)CC1	-0.4%	?	-22.5	0.4%	-66.5*
CCCNC(=S)Nc1ccc(Oc2ccccc2)cc1	11.2µM*	12.6µM*	-4.9	0.9%	-3.9
Cc1nc(-c2ccc(NC(=O)c3ccccc3C)cc2)cs1	-28.7%	-31.4%	23.4	-15.9%	6.4
O=C(Nc1ccncc1)c1ccc(Br)cc1	3.2%	27.1%	.	-4.2%	3.2
O=C(NC(=S)Nc1ccc2c(c1)OCCO2)c1cccc2ccccc12	?	10µM*	-16.9	-5.8%	-16.8
CC(C)(C)OC(=O)C[C@@H]1C/C=C\C[C@H](CC(=O)NCCO)C(=O)N2CCC[C@@H]2COC1=O	.	.	2.2	.	9.9
Cc1ccc(S(=O)(=O)CCSc2nc(C)cc(C)c2C#N)cc1	5.0%	4.0%	8.7	25.1µM*	8.1
O=[N+]([O-])c1cc(CN2CCN(c3cccc(C(F)(F)F)c3)CC2)c2cccnc2c1O	?	0.112µM*	-89.5*	-1.6%	-69.9*
Cc1ccc(NC(=S)c2nc3ccccc3s2)cc1	2µM*	1µM*	?	-5.7%	-6.0
COc1ccc(CNS(=O)(=O)c2ccc3c(c2)CCN3C(=O)C2CC2)cc1	15.8µM*	-7.9%	0.0	-2.4%	18.1
CC(=O)Nc1cccc(NC(=O)CSc2nnc3ccc(-c4ccncc4)nn23)c1	.	.	-0.8	.	-6.9
COc1ccc(C(=O)CC(=O)C(=O)Nc2cccc(F)c2)cc1	7.08µM*	7.08µM*	-3.2	.	1.4
COc1ccccc1C=NNc1ccc([N+](=O)[O-])cn1	.	.	7.4	.	1.7
COC(=O)c1ccc(CSCc2ccc(C(=O)OC)o2)o1	-4.7%	15.5%	-6.9	.	0.0
S=c1[nH]nc(CN2CCCCC2)n1-c1ccc(Cl)cc1	?	7.08µM*	3.4	-16.7%	7.5
COc1ccc(-n2c(=S)[nH]c3cc(C(=O)N(C)Cc4ccccc4)ccc3c2=O)cc1	?	7.94µM*	0.0	.	2.4
Cc1ccc(C)c(-n2nnnc2SCC(=O)c2ccc3c(c2)NC(=O)CO3)c1	0.3%	?	-0.3	14.1µM*	-7.4
COC(=O)c1sccc1NC(=O)c1ccc2c(c1)OCO2	0.1%	3.0%	7.6	-4.5%	2.7
SMILES	Gal4-VP16 FLuc	RORg inh	CtBP-E1A inh	PKM2 act	Six1-Eya2 blk
CCCC(=O)Nc1ccc(Cl)c(NC(=S)NC(=O)c2ccco2)c1	16.7%	?	-10.5	3.7%	-9.7
CSc1nnc(C)c(/C=C/Nc2ccc(F)cc2)n1	10.4%	-9.5%	?	4.6%	?
CCNC(=S)N1CCN(c2nc(-c3cccc(OC)c3)cs2)CC1	?	13.8%	-5.5	-1.1%	-17.9
Cc1c(C)c2c(c(C)c1O)CCC(C)(C(=O)O)O2 (stereo not drawn)	.	.	-13.7	.	7.2
O=C1CNC(=S)N1Cc1ccccc1	-2.2%	-2.8%	0.8	-1.0%	1.0
COc1ccc(-c2nc3ccc(Br)cn3c2Cc2cccc(Cl)c2)cc1OC	.	.	-0.2	.	-7.0
CC(=O)Nc1ccc(-c2ccnc3c2CC(C(=O)NCC2CCOCC2)O3)cc1 (stereo not drawn)	.	.	-21.9	.	6.4
CCc1ccc(C(=O)Nc2cc(C)ccc2F)s1	-4.8%	51.9%	9.4	-4.7%	4.1
Oc1ccc(/C=N/Nc2cc(N3CCOCC3)nc(N3CCOCC3)n2)cc1O	?	-0.7%	-14.7	18.3%	-23.5
CCOC(=O)/C(N=Nc1ccc2c(c1)OCO2)=C(\C)O	9.8%	21.9%	-21.5	-7.2%	-17.7
c1csc(CNc2ncnc3sccc23)c1	.	.	4.8	.	1.8
O=C(Nc1ccc(NC(=O)C2CCCCC2)cn1)c1ccco1	8.91µM*	?	-6.0	-7.4%	-2.4
COc1cc(/C=C/C(=O)c2ccc3c(c2)OCCO3)cc(Br)c1OCC(=O)N(C)C	?	-109.9%	2.6	13.0%	1.2
O=C(/C=C/c1cccnc1)c1ccccc1O	?	17.8µM*	.	12.7%	0.1
O=C1c2ccccc2C(=O)c2c1ccc1c(=O)n(C3CCCCC3)[nH]c21	-29.8%	7.94µM*	-15.6	-8.2%	-6.8
N/C(=N\OC(=O)c1cc(Cl)ccc1Cl)c1ccccn1	14.1µM*	-86.7%	1.9	2.7%	6.1
COc1ccc(NCc2nnc(SCC(=O)Nc3nc(-c4ccccc4)cs3)n2-c2ccccc2)cc1	5.01µM*	8.0%	-5.6	-0.9%	-0.8
CC1=C(C(=O)N2CCOCC2)CC(CC(=O)NCCc2ccccn2)C(=O)N1Cc1ccccc1 (stereo not drawn)	.	.	8.5	.	7.5
O=S(=O)(Nc1ccc(Cc2ccncc2)cc1)c1ccc(Cl)c(Cl)c1	?	37.8%	-1.8	0.7%	-6.0
CN(C)c1ccc(C(=O)N2CCCC(N3CCN(Cc4ccc5c(c4)OCO5)CC3)C2)cc1 (stereo not drawn)	1.8%	14.6%	0.0	2.2%	-2.2
O=C(N/N=C\c1c(O)ccc2ccccc12)c1ccc(S(=O)(=O)N2CCCCC2)cc1	3.98µM*	2.51µM*	4.8	3.2%	-16.7
O=c1[nH]c2cc(Cl)ccc2n1-c1ccccc1	-2.9%	15.3%	3.1	1.9%	1.7
Cc1ccc(CN2CCNC(=O)C2CC(=O)N(C)C2CCCCC2)cc1 (stereo not drawn)	1.7%	16.8%	7.9	-5.5%	-2.2
COc1ccc(-c2[nH]ncc2Oc2ccccc2OC)c(O)c1	?	11.2µM*	-10.3	3.7%	-2.5
